# Data as given in PubChem BioAssay (Tox21).
# Several values for one entry are separate records, joined by “and”; a condition that tells them apart may be missing. Equal values may be shown once. Inconclusive results are not listed. A call without a number means that no potency is given here. Where a structure was tested more than once in an assay, its records may differ in their call. Activity calls are given as the source filed them. Calls follow the shape of the dose curve; as a rule, active = well fitted curve in the direction sought with a large enough effect in the repeat runs; inconclusive = weak or mixed curves; inactive = no such curve, though single readings can be large; an effect the other way counts as inactive or inconclusive.
# Experiments:
# [1] = A CellTox Green Cytotoxicity Assay to monitor cytotoxicity in HEK293 cells - 32 hour (AID 1224881); also: nearly all actives have a fitted effect of over 40% in size
# Outline: (§1)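 HEK293 cells premixed with CellTox Green dye were seeded at 600 cells/well and left 5 h at 37 C/5% CO2 before pin transfer of 23 nL compound in DMSO. Fluorescence from dye bound to dead-cell DNA was read during 40 h treatment.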
# [2] = A CellTox Green Cytotoxicity Assay to monitor cytotoxicity in HepG2 cells - 0 hour (AID 1224882); also: nearly all actives have a fitted effect of over 35% in size
# Outline: (§2)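 HepG2 cells were seeded together with the CellTox Green dye at 600 cells/well, left 5 h at 37 C/5% CO2, then given compounds in DMSO. Fluorescence from dye bound to dead-cell DNA was read repeatedly over 40 h of treatment at 37 C.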
# [3] = A CellTox Green Cytotoxicity Assay to monitor cytotoxicity in HepG2 cells - 32 hour (AID 1224883); also: nearly all actives have a fitted effect of over 50% in size
# Outline: as §2
# [4] = A CellTox Green Cytotoxicity Assay to monitor cytotoxicity in HEK293 cells - 8 hour (AID 1224884); also: nearly all actives have a fitted effect of over 35% in size
# Outline: as §1
# [5] = qHTS RealTime-Glo MT Cell Viability Assay in HEK293 cells - 24 hour (AID 1224886); also: nearly all actives have a fitted effect of over 50% in size; as to activity change, negative = cytotoxicity: top concentration of the series differs between compounds
# Outline: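 Tox21 10K qHTS, HEK293, 600 cells/well, RealTime-Glo reagent co-dispensed with cells; 5 h preincubation, compound by pintool, 37 C, luminescence at 0–40 h.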
# [6] = qHTS RealTime-Glo MT Cell Viability Assay in HEK293 cells - 8 hour (AID 1224887); also: nearly all actives have a fitted effect of over 50% in size; as to activity change, negative = cytotoxicity: top concentration of the series differs between compounds
# Outline: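 HEK293 cells mixed with RealTime-Glo reagents (NanoLuc plus cell-permeant prosubstrate) at 600 cells/well, preincubated 5 h at 37 C/5% CO2, then given 23 nL compound in DMSO. Nonlytic luminescence from viable cells was read at 0, 8, 16, 24, 32 and 40 h.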
# [7] = A CellTox Green Cytotoxicity Assay to monitor cytotoxicity in HEK293 cells - 16 hour (AID 1224888); also: nearly all actives have a fitted effect of over 35% in size
# Outline: as §1
# [8] = qHTS RealTime-Glo MT Cell Viability Assay in HepG2 cells - 0 hour (AID 1224889); also: nearly all actives have a fitted effect of over 50% in size
# Outline: (§3)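 Cells + NanoLuc/prosubstrate dispensed (600 cells/well) → 5 h at 37 C/5% CO2 → compounds in DMSO transferred → 40 h incubation at 37 C, luminescence read at 0, 8, 16, 24, 32, 40 h.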
# [9] = A CellTox Green Cytotoxicity Assay to monitor cytotoxicity in HepG2 cells - 8 hour (AID 1224890); also: nearly all actives have a fitted effect of over 45% in size
# Outline: as §2
# [10] = qHTS RealTime-Glo MT Cell Viability Assay in HepG2 cells - 16 hour (AID 1224885); also: nearly all actives have a fitted effect of over 50% in size
# Outline: as §3
# Potency is read from the fitted curve at half-maximal effect.
SMILES,Potency [1],Potency [2],Potency [3],Potency [4],Potency [5],Potency [6],Potency [7],Potency [8],Potency [9],Potency [10],"activity change, negative = cytotoxic [10]","activity change, negative = cytotoxicity [8]"
C=CCc1ccc(O)c(OC)c1,inactive,inactive,inactive,inactive,inactive,inactive,inactive,inactive,inactive,–,–,–
O=S1(=O)OC(c2ccc(O)cc2)(c2ccc(O)cc2)c2ccccc21,inactive,inactive,–,inactive,inactive,inactive,inactive,49 µM (active),inactive,49 µM (active) and inactive,–,–
CN(C)CCOC(C)(c1ccccc1)c1ccccn1 (stereo not drawn),inactive,inactive,inactive,inactive,inactive,inactive,inactive,inactive,inactive,–,–,–
CC1(C)S[C@@H]2[C@H](NC(=O)[C@H](N)c3ccccc3)C(=O)N2[C@H]1C(=O)O,inactive,inactive,inactive,inactive,–,–,–,–,inactive,–,–,–
Nc1c2c(nc3ccccc13)CCCC2,inactive,inactive,inactive,inactive,inactive,inactive,inactive,inactive,inactive,–,–,–
O=C1c2c(O)cccc2Cc2cccc(O)c21,inactive,inactive,inactive,inactive,inactive,inactive,inactive,inactive,inactive,–,–,–
CCOC(N)=O,inactive,inactive,inactive,inactive,inactive,inactive,–,inactive,inactive,–,–,–
CN1CCC[C@H]1c1cccnc1,inactive,inactive,–,inactive,inactive,inactive,–,inactive,inactive,inactive,–,–
C=C(C)C(=O)OCC(C)O (stereo not drawn),inactive,inactive,inactive,inactive,inactive,inactive,–,inactive,inactive,–,–,–
CCCC[P+](CCCC)(CCCC)CCCC,inactive,inactive,inactive,inactive,19.4 µM (active) and 4.36 µM (active),inactive,inactive,inactive,inactive,–,–,–
CC(C)C(=O)Nc1ccc([N+](=O)[O-])c(C(F)(F)F)c1,inactive,inactive,–,inactive,17.9 µM (active) and 21.9 µM (active) and 10.7 µM (active),22.5 µM (active) and 21.9 µM (active) and 9.52 µM (active),inactive,inactive,inactive,inactive,–,–
O=C(O)CC(O)C(=O)O (stereo not drawn),inactive,inactive,–,inactive,inactive,inactive,inactive,inactive,inactive,inactive,–,–
CCN(Cc1c(F)cccc1Cl)c1c([N+](=O)[O-])cc(C(F)(F)F)cc1[N+](=O)[O-],inactive,inactive,inactive,inactive,43.6 µM (active),–,inactive,inactive,inactive,–,–,–
Cc1cc(C)nc(NS(=O)(=O)c2ccc(N)cc2)n1,inactive,inactive,inactive,inactive,inactive,inactive,–,inactive,inactive,–,–,–
Nc1c(N=Nc2ccc(-c3ccc(N=Nc4cc(S(=O)(=O)O)c5ccccc5c4N)cc3)cc2)cc(S(=O)(=O)O)c2ccccc12,inactive,inactive,inactive,inactive,43.6 µM (active),24.5 µM (active),–,–,inactive,–,–,–
CN(C)C(=S)SC(=S)N(C)C,2.52 µM (active) and 8.71 µM (active) and 3.01 µM (active),inactive,2.52 µM (active) and 1.95 µM (active) and 2.68 µM (active),inactive,2.24 µM (active) and 2.19 µM (active) and 6.74 µM (active),inactive,inactive,inactive,inactive,–,–,–
C/C=C/C=C/C(=O)O,inactive,inactive,inactive,inactive,inactive,inactive,–,inactive,inactive,–,–,–
O=C(Nc1ncc([N+](=O)[O-])s1)c1cccs1,inactive,inactive,–,inactive,inactive,inactive,–,inactive,inactive,inactive,–,–
O=CC(=O)c1ccccc1,–,inactive,–,inactive,inactive,inactive,–,inactive,inactive,–,–,–
COc1ccc2cc(S(=O)(=O)N[C@H](CC(=O)N[C@H](Cc3ccc(CN4[C@H](C)CCC[C@@H]4C)cc3)C(=O)N(C)C(C)C)c3ccc4c(c3)OCO4)ccc2c1,52 µM (active),inactive,–,–,41.3 µM (active),46.3 µM (active),–,–,–,–,–,–
Nc1ccc2c(c1)CN1C(=O)c3ccccc3C1=N2,10.4 µM (active),10.4 µM (active),–,10.4 µM (active),9.28 µM (active),–,–,–,10.4 µM (active),–,-5.66% [at 15.8 µM] (inactive),4.86% [at 15.8 µM] (inactive)
CCN(CC)C(=O)c1cccc(C)c1,inactive,inactive,–,inactive,inactive,inactive,–,inactive,inactive,–,–,–
CN(C)C(=O)Nc1ccc(Cl)c(Cl)c1,inactive,inactive,–,inactive,inactive,inactive,–,inactive,inactive,–,–,–
COc1ccc2c(c1)c(CC(=O)O)c(C)n2C(=O)c1ccc(Cl)cc1,inactive,inactive,–,inactive,inactive,inactive,–,inactive,inactive,–,–,–

SMILES,Potency [1],Potency [2],Potency [3],Potency [4],Potency [5],Potency [6],Potency [7],Potency [8],Potency [9],Potency [10],"activity change, negative = cytotoxic [10]","activity change, negative = cytotoxicity [8]"
C1=CC2C3C=CC(C3)C2C1 (stereo not drawn),–,inactive,–,54 µM (active),inactive,inactive,–,inactive,inactive,inactive,–,–
COc1ccc(OC(F)(F)F)cc1CN[C@H]1CCCN[C@H]1c1ccccc1,–,inactive,49 µM (active),–,43.6 µM (active),–,–,–,–,–,–,–
Cn1c(=O)c2c(ncn2C)n(C)c1=O,inactive,inactive,–,inactive,inactive,inactive,inactive,inactive,inactive,–,–,–
OC[C@H]1O[C@H](O[C@]2(CCl)O[C@H](CCl)[C@@H](O)[C@@H]2O)[C@H](O)[C@@H](O)[C@H]1Cl,inactive,inactive,–,inactive,inactive,inactive,–,inactive,inactive,–,–,–
CCCCCCCC(=O)OCC(COC(=O)CCCCCCC)OC(=O)CCCCCCC,inactive,inactive,–,inactive,inactive,inactive,inactive,inactive,inactive,–,–,–
Cc1ncc([N+](=O)[O-])n1C,inactive,inactive,–,48.3 µM (active) and inactive,inactive,inactive,–,inactive,inactive,inactive,–,–
CCCCNC(=O)NS(=O)(=O)c1ccc(C)cc1,inactive,inactive,–,inactive,inactive,inactive,–,inactive,inactive,–,–,–
Cc1c(C(=O)O)c(O)cc2c1C(=O)c1c(O)c([C@@H]3O[C@H](CO)[C@@H](O)[C@H](O)[C@H]3O)c(O)c(O)c1C2=O,inactive,inactive,–,inactive,inactive,inactive,–,inactive,inactive,–,–,–
NC1CCCCC1,inactive,inactive,–,inactive,inactive,inactive,inactive,inactive,inactive,–,–,–
O=C1OC2(c3ccccc31)c1cc(Br)c(O)c(Br)c1Oc1c2cc(Br)c(O)c1Br,4.97 µM (active) and 7.11 µM (active) and 21.3 µM (active),9.92 µM (active) and 11.3 µM (active) and 23.9 µM (active),–,5.58 µM (active) and 12.7 µM (active) and 19 µM (active),inactive,inactive,–,9.92 µM (active) and 20 µM (active),5.58 µM (active) and 14.2 µM (active) and 21.3 µM (active),inactive,–,–
Nc1ccc([N+](=O)[O-])cc1O,inactive,inactive,–,inactive,inactive,inactive,inactive,inactive,inactive,–,–,–
CN[C@H]1CC[C@@H](c2ccc(Cl)c(Cl)c2)c2ccccc21,–,inactive,–,–,21.3 µM (active),–,–,inactive,–,–,–,–
CN1CCc2cccc3c2[C@H]1Cc1ccc(O)c(O)c1-3,55.5 µM (active) and inactive,inactive,–,inactive,14 µM (active) and 8.17 µM (active) and 23.9 µM (active),24.8 µM (active) and 14.5 µM (active),inactive,inactive,inactive,–,–,–
CC(O)(P(=O)(O)O)P(=O)(O)O,inactive,inactive,–,inactive,inactive and 436 nM (active),inactive,–,inactive,inactive,–,–,–
CC/C(=C(\c1ccccc1)c1ccc(OCCN(C)C)cc1)c1ccccc1,35 µM (active) [middle of 5 runs],inactive,–,44 µM (active) [middle of 5 runs],24.5 µM (active) [middle of 5 runs],39.2 µM (active) [middle of 4 runs],39.2 µM (active) [middle of 5 runs],inactive,55.3 µM (active) and 54.9 µM (active) and 49 µM (active),–,–,–
O=c1[nH]cc(F)c(=O)[nH]1,50.8 µM (active) and inactive,inactive,–,inactive,inactive,inactive,–,inactive,inactive,–,–,–
CCCCCCCCCCCC[N+](C)(C)Cc1ccccc1,38.1 µM (active) and 29.9 µM (active) and 23.9 µM (active),inactive,–,59.7 µM (active),4.28 µM (active) and 4.23 µM (active) and 3.01 µM (active),53.9 µM (active) and 59.7 µM (active),48 µM (active) and 53.2 µM (active) and 26.8 µM (active),inactive,53.9 µM (active) and 47.4 µM (active) and 23.9 µM (active),–,–,–
Cc1ncc([N+](=O)[O-])n1CCO,inactive,inactive,–,inactive,inactive,inactive,inactive,inactive,inactive,–,–,–
NS(=O)(=O)O,inactive,inactive,–,inactive,inactive,inactive,–,inactive,inactive,–,–,–
CCCCC1(COC(=O)CCC(=O)O)C(=O)N(c2ccccc2)N(c2ccccc2)C1=O,inactive,inactive,–,inactive,inactive,inactive,–,inactive,inactive,–,–,–
CCCCCCCCCCCCCCCC[N+](C)(C)Cc1ccccc1,50.5 µM (active) and 44.4 µM (active) and 23.9 µM (active),inactive,–,45 µM (active) and 15.8 µM (active) and 21.3 µM (active),8.98 µM (active) and 22.3 µM (active) and 3.01 µM (active),50.5 µM (active) and 49.8 µM (active) and inactive,–,inactive,63.6 µM (active) and 35.3 µM (active) and 26.8 µM (active),25.3 µM (active) and 19.8 µM (active) and 21.3 µM (active),–,–
Cc1ccc(S(=O)(=O)O)cc1,inactive,inactive,–,inactive,inactive,inactive,inactive,inactive,inactive,–,–,–
CN(N=O)C(=O)N[C@@H]1[C@@H](O)[C@H](O)[C@@H](CO)O[C@@H]1O,inactive,inactive,–,inactive,inactive,inactive,inactive,inactive,inactive,–,–,–
